Compound activity as filed in PubChem.
Shown are actives, neighbours in structure and some others; about 10% of the full set was active somewhere.
CtBP-E1A blk: qHTS Assay for Inhibitors of the CtBP/E1A Interaction; CtBP / adenovirus E1A interaction (AlphaScreen); AlphaScreen GST-E1A/His-CtBP binding, 1536-well; stronger effect = lower value; activity change, % (concentration not given with the values); actives 0.49% (n = 340,000); in the data active = activity change below about -65%; inconclusive = mostly about -30% to -63%
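Homogeneous bead-based format: GST-tagged E1A captured on glutathione donor beads, His-tagged CtBP on nickel acceptor beads; compounds precede bead addition by 2 h at 37 °C.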
BAZ2B block: qHTS Assay for Inhibitors of BAZ2B; AID 504333, 2011; Potency, µM (highest dose often 114 µM), usual class: inhibitors; AlphaScreen BAZ2B-H3K14Ac peptide displacement; actives 4.4% (n = 360,000); Bromodomain adjacent to zinc finger domain protein 2B (Homo sapiens), Q9UIF8; note: nearly all actives have a fitted effect of over 60% in size
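AlphaScreen displacement of biotin-H3(5-23)K14Ac peptide (50 nM final) from BAZ2B (50 nM final) in PBS pH 7.4, 0.01% Tween-20; complex preformed 30 min RT, then compounds (top 110 uM) 30 min RT, beads 20 min dark.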
HP1b binding inh: HTS for Inhibitors of HP1-beta Chromodomain Interactions with Methylated Histone Tails; AlphaScreen HP1-beta / biotin-H3K9me3 peptide binding; actives 0.56% (n = 390,000); AID 540317, 2011; Potency, µM (doses to about 114 µM), hits mostly inhibitors; Chromobox protein homolog 1 (Homo sapiens), P83916; note: nearly all actives have a fitted effect of over 70% in size
Target sequence (P83916 whole entry, looked up): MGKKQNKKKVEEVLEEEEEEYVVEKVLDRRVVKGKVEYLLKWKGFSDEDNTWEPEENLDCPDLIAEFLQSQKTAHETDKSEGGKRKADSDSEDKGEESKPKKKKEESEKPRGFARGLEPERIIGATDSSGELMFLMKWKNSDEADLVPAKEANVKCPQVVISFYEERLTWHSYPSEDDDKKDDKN
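HP1-beta protein (50 nM final) preincubated 30 min at room temperature with biotinylated H3(1-18)K9me3 peptide (50 nM) in PBS pH 7.4, 0.01% Tween-20, then compound added for 30 min. AlphaScreen streptavidin donor/nickel chelate acceptor beads (10 ug/mL final), 30 min dark, luminescence read.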
Six1-Eya2 inh: qHTS Assay for Inhibitors of the Six1/Eya2 Interaction. Homeobox protein SIX1 (Homo sapiens) + Protein phosphatase EYA2 (Homo sapiens), …. AlphaScreen GST-Six1/His-Eya2 binding, biochemical; stronger effect = lower value. activity change, % (concentration not given with the values). actives 0.56% (n = 360,000). AID 651725, 2012; in the data active = activity change below about -65%; inconclusive = mostly about -30% to -63%
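GST-Six1 + His-Eya2 (5X stock: 250/500 nM); Tris pH 8.0, 300 mM NaCl, 0.05% BSA, 0.02% Tween 20; GSH donor/Ni acceptor beads; 1 h 37 °C dark; AlphaScreen readout.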
JMJD2A Tudor: qHTS Assay for Inhibitors of JMJD2A-Tudor Domain; Potency, µM (titrated, usually from 114 µM), usual class: inhibitors; actives 4.4% (n = 390,000); AlphaScreen JMJD2A-Tudor / H3K4me3 peptide binding; note: nearly all actives have a fitted effect of over 50% in size
G9a block: qHTS Assay for Inhibitors of Histone Lysine Methyltransferase G9a; actives 8.8% (n = 350,000); G9a H3K9 monomethylation, AlphaScreen, 2 h; Potency, µM (top dose mostly 102 µM), hits mostly inhibitors; Histone-lysine N-methyltransferase EHMT2 (Homo sapiens), Q96KQ7; AID 504332, 2011; note: nearly all actives have a fitted effect of over 75% in size
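Compounds were preincubated with 20 nM G9a for 15 min, after which biotinylated H3K9 peptide (500 nM) and SAM (20 uM) started a 2 h room-temperature reaction. Monomethylated product was quantified by antibody-based AlphaScreen chemiluminescence.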
Hits are given with their value; . = inactive; ? = inconclusive; / = no result shown; ! = repeats disagree; [ ] = dose if it differs, or a comment. Unless noted, calls come from the whole dose curve; as a rule, active = well fitted inhibition curve with a large enough effect; inconclusive = small, poorly fitted or top-dose-only effect; inactive = no such curve, though single readings can be large or run the other way.

SMILES	CtBP-E1A blk	BAZ2B block	HP1b binding inh	Six1-Eya2 inh	JMJD2A Tudor	G9a block
Nc1c(C(=O)Nc2ccc(Cl)c(C(=O)O)c2)sc2nc3c(cc12)CCCC3	-78	.	.	-74	.	45µM
COC(=O)c1[nH]c2cc(OC)ccc2c1N	.	.	.	.	?	3.55µM
COc1ccc(/C=N/Nc2nn3cnnc3c3ccccc23)cc1	-74.1	.	.	?	.	.
S=C(Nc1ccc2c(c1)OCCO2)Nc1ccccc1Cl	.	.	.	.	.	79.4µM
COc1ccc2c(c1)nc(SCC(=O)c1cccs1)n2C	.	.	.	.	79µM	45µM
O=C(NCCCN1CCc2ccccc2C1)C1CCN(c2nnc(-n3cccc3)s2)CC1	.	.	.	.	?	50µM
CC(Sc1ncnc2sc(-c3ccccc3)cc12)C(N)=O (stereo not given)	.	79.4µM	.	.	.	/
O=C(N/N=C/c1cccc(O)c1)c1ccc(-n2cnnn2)cc1	.	.	.	.	.	.
O=C(NCC1CCCO1)C1CCCN1C(=O)NC1CCCCC1 (stereo not given)	.	.	.	.	.	.
Cc1ccc2[nH]c(=O)c(C(c3nnnn3C3CCCC3)N(Cc3cccnc3)Cc3ccco3)cc2c1 (stereo not given)	.	.	.	.	?	.
O=C(OCCOCCO)c1ccccc1Nc1cccc(C(F)(F)F)c1	/	/	/	/	/	.[5.15 µM]
CCC(=O)Nc1ccc2nc3c(=O)n(C)c(=O)n(C)c3nc2c1	/	.	.	/	.	.
O=C(O)CSCC(=O)Nc1ccc(S(=O)(=O)N2CCCCC2)cc1	.	.	.	.	.	.[2.33 µM]
COc1ccc(OCc2ccc(C(=O)NN)cc2)cc1	.	.	.	.	?	45µM
CCCCC1(CC(=O)OCC)C(=O)N(c2ccccc2)N(c2ccccc2)C1=O	.	.	.	.	.	.
O=S(=O)(c1ccc(F)cc1)c1nc(-c2ccco2)oc1Nc1ccc(F)cc1	.	?	.	?	.	50µM
O=C(N=Nc1c(O)[nH]c2ccccc12)c1cc(-c2cccs2)[nH]n1	.	50µM	.	.	.	/
CCn1c(C)c(/C=N/Nc2nc3ccccc3s2)c2ccccc21	.	16µM	?	.	32µM	40µM
N#C/C(=C(/O)C(Cl)(Cl)Cl)c1nc2ccccc2[nH]1	/	.	.	.	50.1µM	.
CN(C)c1ccc(/C=C(/NC(=O)c2ccccc2)C(=O)N/N=C/c2ccc([N+](=O)[O-])c(O)c2)cc1	?	18µM	?	?	45µM	?
Cc1ccc2onc(CNC(=O)N3CCN(c4cccc(C(F)(F)F)c4)CC3)c2c1	/	.	.	/	.	.
Cc1cc(NC(=O)CN2C(=O)CC(c3ccco3)Sc3ccccc32)no1 (stereo not given)	.	.	.	.	?	12.6µM
Fc1ccc(-n2nc(-c3ccccc3)c3cnc4ccccc4c32)cc1Cl	/	.	.	/	.	.
